SMILES strings stand for the structures. Several values for one entry are separate records, joined by “and”; a condition that tells them apart may be missing. Identical values can stand only once. Counter-ions that a name gives are not always drawn. ± gives the standard deviation of the averaged measurements.

The first test has as its system iBMDM (immortalised mouse bone-marrow-derived macrophages), LPS-stimulated. Kind of test: mitochondrial superoxide (MitoSOX fluorescence) fold increase over unstimulated control; higher = more LPS-induced mitochondrial ROS (less inhibition). Particulars: inhibitor concentration: 500 nM; LPS: 100 ng/ml; time after LPS: 1 h. Summed up:
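Cells were immortalised mouse bone-marrow-derived macrophages, plated in triplicate and switched to phenol-red-free 1% FCS/DMEM for 20 h. Kinase inhibitors (500 nM, 30 min) preceded MitoSox loading (1 μM, 10 min) and LPS addition (100 ng/ml), with 510/580 nm fluorescence read every 60 min for 4 h. Mitochondrial superoxide is reported as averaged fold induction over untreated macrophages.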
In turn, `CCCS(=O)(=O)Nc1ccc(F)c(C(=O)c2c[nH]c3ncc(-c4ccc(Cl)cc4)cc23)c1F` [Vemurafenib (PLX4032, RG7204)] displayed a mitochondrial superoxide of 1.159 ± 0.0019.

`C[C@@H]1CN(CC(=O)Nc2ccc3c(c2)Cc2cccc(-c4cc(=O)cc(N5CCOCC5)o4)c2S3)C[C@H](C)O1` returned a mitochondrial superoxide of 1.2 ± 0.07.

Compound `O=C1c2ccc(Nc3ccc(F)cc3F)cc2CCc2ccc(OC[C@H](O)CO)cc21` [Skepinone-L] yielded a mitochondrial superoxide of 1.43 ± 0.05.

In turn, `Cc1[nH]c(/C=C2\C(=O)Nc3ccc(S(=O)(=O)N(C)c4cccc(Cl)c4)cc32)c(C)c1C(=O)N1CCN(C)CC1` returned a mitochondrial superoxide of 1.33 ± 0.11.

With `C=CC(=O)Nc1cccc(Nc2nc(Nc3ccc(OCCOC)cc3)ncc2F)c1`, the mitochondrial superoxide was found to be 1.17 ± 0.03.

On to `O=C1NC(=O)C(c2ccccc2[N+](=O)[O-])=C1Nc1ccc(O)c(Cl)c1`, for which the mitochondrial superoxide was found to be 1.12 ± 0.024.

`N#CC(=Cc1ccc(O)c(O)c1)C(=O)NCc1ccccc1` [AG-490 (Tyrphostin B42)] gave a mitochondrial superoxide of 1.35 ± 0.052.

Compound `O=C(O)c1ccc(Nc2ncc3c(n2)-c2ccc(Cl)cc2C(c2c(F)cccc2F)=NC3)cc1` returned a mitochondrial superoxide of 1.37 ± 0.045.

In the case of `Nc1nc(NCCNc2ncc(-n3ccnc3)c(-c3ccc(Cl)cc3Cl)n2)ccc1[N+](=O)[O-]`, the mitochondrial superoxide was 1.17 ± 0.042.

As to `CC[C@@H]1C(=O)N(C)c2cnc(Nc3ccc(C(=O)N[C@H]4CC[C@H](N5CCN(CC6CC6)CC5)CC4)cc3OC)nc2N1C(C)C` [Volasertib (BI 6727)], the mitochondrial superoxide came out at 1.18 ± 0.016.

In the case of `Cc1cc(C(=O)NOCCO)c(Nc2ccc(I)cc2F)n(C)c1=O`, the mitochondrial superoxide was found to be 1.05 ± 0.042.

Compound `N#Cc1c(Oc2ccc(F)c(NC(=O)Cc3cccc(C(F)(F)F)c3)c2)ccc2nc(NC(=O)C3CC3)sc12` returned a mitochondrial superoxide of 1.35 ± 0.087.

`O=C(/C=C/c1ccc(O)c(O)c1)c1ccc(O)cc1O` [Butein] gave a mitochondrial superoxide of 1.49 ± 0.065.

The compound `CO[C@@H](C(=O)N1Cc2[nH]nc(NC(=O)c3ccc(N4CCN(C)CC4)cc3)c2C1)c1ccccc1` displayed a mitochondrial superoxide of 1.3 ± 0.035.

On to `CNC(=O)c1cccc(-c2ccc3c(N4CCOC[C@@H]4C)nc(N4CCOC[C@@H]4C)nc3n2)c1`, for which the mitochondrial superoxide is 1.18 ± 0.058.

With `COc1ccc(-c2ccc3ncc4c(c3c2)n(-c2ccc(N3CCNCC3)c(C(F)(F)F)c2)c(=O)n4C)cn1`, the mitochondrial superoxide came out at 1.1 ± 0.041.

As for `CS(=O)(=O)N1CCN(Cc2cc3nc(-c4cccc5[nH]ncc45)nc(N4CCOCC4)c3s2)CC1`, the mitochondrial superoxide was 1.28 ± 0.025.

On to `COC(=O)Nc1ccc(-c2nc(N3CCOCC3)c3cnn(C4CCN(C(=O)OC)CC4)c3n2)cc1`, for which the mitochondrial superoxide worked out at 1.14 ± 0.026.

In the case of `Cc1nc(Nc2ncc(C(=O)Nc3c(C)cccc3Cl)s2)cc(N2CCN(CCO)CC2)n1` [Dasatinib], the mitochondrial superoxide was 1.51 ± 0.022.

Regarding `O=C(Nc1ccc(OC(F)(F)F)cc1)c1sccc1NCc1ccnc2ccccc12`, the mitochondrial superoxide was found to be 1.21 ± 0.044.

On to `CS(=O)(=O)CCNCc1ccc(-c2ccc3ncnc(Nc4ccc(OCc5cccc(F)c5)c(Cl)c4)c3c2)o1`, for which the mitochondrial superoxide was 1.6 ± 0.073.

With `CC(C)N(CCC(=O)c1ccc2ccccc2c1)Cc1ccccc1`, the mitochondrial superoxide is 1.31 ± 0.017.

`CCn1c(-c2nonc2N)nc2c(C#CC(C)(C)O)ncc(OC[C@H]3CCCNC3)c21` returned a mitochondrial superoxide of 1.3 ± 0.025.

As for `Cc1csc(-c2nnc(Nc3ccc(Oc4ncccc4-c4ccnc(N)n4)cc3)c3ccccc23)c1`, the mitochondrial superoxide came out at 1.35 ± 0.042.

Turning to `FC(F)(F)c1ccc(/C=C/c2nc(COc3ccc(CCCCn4ccnn4)cc3)co2)cc1` [Mubritinib (TAK 165)], the mitochondrial superoxide came to 1.06 ± 0.033.

With `C[C@H](NC(=O)/C(C#N)=C/c1cccc(Br)n1)c1ccccc1`, the mitochondrial superoxide stood at 1.21 ± 0.039.

Compound `COc1ccc(Cl)cc1NC(=O)Nc1cc(C)nc2ccccc12` had a mitochondrial superoxide of 1.42 ± 0.05.

For `CN1CCN(C2CCN(C(=O)Nc3cc(Oc4ccc(NC(=O)C5(C(=O)Nc6ccc(F)cc6)CC5)c(F)c4)ccn3)CC2)CC1` [Golvatinib (E7050)], the mitochondrial superoxide was determined as 1.04 ± 0.073.

For `Cn1cc(-c2ccc3ncc(Cc4ccc5ncccc5c4)n3n2)cn1`, the mitochondrial superoxide was determined as 1.24 ± 0.1.

In the case of `CNC(=O)c1cc(Oc2ccc(NC(=O)Nc3ccc(Cl)c(C(F)(F)F)c3)cc2)ccn1` [Sorafenib Tosylate], the mitochondrial superoxide turned out to be 1.6 ± 0.039.

`NC(=O)Nc1cc(-c2cccc(F)c2)sc1C(=O)N[C@H]1CCCNC1` showed a mitochondrial superoxide of 1.08 ± 0.056.

As to `Cc1cc(Nc2ncnc3ccc(-c4ccc(CNCCS(C)(=O)=O)o4)cc23)ccc1Oc1ccn2ncnc2c1` [HER2-Inhibitor-1], the mitochondrial superoxide came to 1.26 ± 0.072.

`O=S(=O)(NCCNCC=Cc1ccc(Br)cc1)c1cccc2cnccc12` returned a mitochondrial superoxide of 1.01 ± 0.063.

Compound `COc1ccc2c(c1)c(C1=C(c3c[nH]c4ccccc34)C(=O)NC1=O)cn2CCCN(C)C` gave a mitochondrial superoxide of 1.23 ± 0.056.

With `O=C1NC(=O)C(=Cc2ccc(-c3ccc(F)cc3)o2)S1` (stereo in doubt), the mitochondrial superoxide amounted to 1.28 ± 0.044.

Turning to `N#CC[C@H](C1CCCC1)n1cc(-c2ncnc3[nH]ccc23)cn1`, the mitochondrial superoxide is 1.19 and 1.09.

For `Oc1cccc(-c2nc(N3CCOCC3)c3oc4ncccc4c3n2)c1`, the mitochondrial superoxide was determined as 1.61 ± 0.025.

Staying with this test, now noted: inhibitor concentration: 500 nM; LPS: 100 ng/ml; time after LPS: 2 h.
`CCCS(=O)(=O)Nc1ccc(F)c(C(=O)c2c[nH]c3ncc(-c4ccc(Cl)cc4)cc23)c1F` [Vemurafenib (PLX4032, RG7204)] registered a mitochondrial superoxide of 1.16 ± 0.015.

Compound `C[C@@H]1CN(CC(=O)Nc2ccc3c(c2)Cc2cccc(-c4cc(=O)cc(N5CCOCC5)o4)c2S3)C[C@H](C)O1` yielded a mitochondrial superoxide of 1.31 ± 0.059.

For the compound `O=C1c2ccc(Nc3ccc(F)cc3F)cc2CCc2ccc(OC[C@H](O)CO)cc21` [Skepinone-L], the mitochondrial superoxide was 1.41 ± 0.05.

The compound `Cc1[nH]c(/C=C2\C(=O)Nc3ccc(S(=O)(=O)N(C)c4cccc(Cl)c4)cc32)c(C)c1C(=O)N1CCN(C)CC1` gave a mitochondrial superoxide of 1.4 ± 0.15.

For `C=CC(=O)Nc1cccc(Nc2nc(Nc3ccc(OCCOC)cc3)ncc2F)c1`, the mitochondrial superoxide is 1.24 ± 0.072.

In turn, `O=C1NC(=O)C(c2ccccc2[N+](=O)[O-])=C1Nc1ccc(O)c(Cl)c1` showed a mitochondrial superoxide of 1.45 ± 0.084.

Take `N#CC(=Cc1ccc(O)c(O)c1)C(=O)NCc1ccccc1` [AG-490 (Tyrphostin B42)]: the mitochondrial superoxide amounted to 1.36 ± 0.041.

In turn, `O=C(O)c1ccc(Nc2ncc3c(n2)-c2ccc(Cl)cc2C(c2c(F)cccc2F)=NC3)cc1` had a mitochondrial superoxide of 1.45 ± 0.044.

On to `Nc1nc(NCCNc2ncc(-n3ccnc3)c(-c3ccc(Cl)cc3Cl)n2)ccc1[N+](=O)[O-]`, for which the mitochondrial superoxide amounted to 1.23 ± 0.024.

`CC[C@@H]1C(=O)N(C)c2cnc(Nc3ccc(C(=O)N[C@H]4CC[C@H](N5CCN(CC6CC6)CC5)CC4)cc3OC)nc2N1C(C)C` [Volasertib (BI 6727)] yielded a mitochondrial superoxide of 1.27 ± 0.026.

Consider `Cc1cc(C(=O)NOCCO)c(Nc2ccc(I)cc2F)n(C)c1=O`, for which the mitochondrial superoxide stood at 1.25 ± 0.092.

Turning to `N#Cc1c(Oc2ccc(F)c(NC(=O)Cc3cccc(C(F)(F)F)c3)c2)ccc2nc(NC(=O)C3CC3)sc12`, the mitochondrial superoxide was 1.49 ± 0.076.

The compound `O=C(/C=C/c1ccc(O)c(O)c1)c1ccc(O)cc1O` [Butein] displayed a mitochondrial superoxide of 1.65 ± 0.067.

Compound `CO[C@@H](C(=O)N1Cc2[nH]nc(NC(=O)c3ccc(N4CCN(C)CC4)cc3)c2C1)c1ccccc1` yielded a mitochondrial superoxide of 1.38 ± 0.029.

`CNC(=O)c1cccc(-c2ccc3c(N4CCOC[C@@H]4C)nc(N4CCOC[C@@H]4C)nc3n2)c1` came in with a mitochondrial superoxide of 1.46 ± 0.074.

`COc1ccc(-c2ccc3ncc4c(c3c2)n(-c2ccc(N3CCNCC3)c(C(F)(F)F)c2)c(=O)n4C)cn1` displayed a mitochondrial superoxide of 1.27 ± 0.078.

In the case of `CS(=O)(=O)N1CCN(Cc2cc3nc(-c4cccc5[nH]ncc45)nc(N4CCOCC4)c3s2)CC1`, the mitochondrial superoxide was 1.42 ± 0.027.

`COC(=O)Nc1ccc(-c2nc(N3CCOCC3)c3cnn(C4CCN(C(=O)OC)CC4)c3n2)cc1`: the mitochondrial superoxide amounted to 1.13 ± 0.02.

Compound `Cc1nc(Nc2ncc(C(=O)Nc3c(C)cccc3Cl)s2)cc(N2CCN(CCO)CC2)n1` [Dasatinib] yielded a mitochondrial superoxide of 1.61 ± 0.069.

For the compound `O=C(Nc1ccc(OC(F)(F)F)cc1)c1sccc1NCc1ccnc2ccccc12`, the mitochondrial superoxide is 1.2 ± 0.067.

`CS(=O)(=O)CCNCc1ccc(-c2ccc3ncnc(Nc4ccc(OCc5cccc(F)c5)c(Cl)c4)c3c2)o1` returned a mitochondrial superoxide of 1.72 ± 0.07.

As for `CC(C)N(CCC(=O)c1ccc2ccccc2c1)Cc1ccccc1`, the mitochondrial superoxide worked out at 1.44 ± 0.11.

Regarding `CCn1c(-c2nonc2N)nc2c(C#CC(C)(C)O)ncc(OC[C@H]3CCCNC3)c21`, the mitochondrial superoxide worked out at 1.4 ± 0.027.

With `Cc1csc(-c2nnc(Nc3ccc(Oc4ncccc4-c4ccnc(N)n4)cc3)c3ccccc23)c1`, the mitochondrial superoxide came to 1.5 ± 0.038.

Turning to `FC(F)(F)c1ccc(/C=C/c2nc(COc3ccc(CCCCn4ccnn4)cc3)co2)cc1` [Mubritinib (TAK 165)], the mitochondrial superoxide amounted to 1.17 ± 0.075.

Compound `C[C@H](NC(=O)/C(C#N)=C/c1cccc(Br)n1)c1ccccc1` came in with a mitochondrial superoxide of 1.368 ± 0.011.

On to `COc1ccc(Cl)cc1NC(=O)Nc1cc(C)nc2ccccc12`, for which the mitochondrial superoxide stood at 1.55 ± 0.055.

The compound `CN1CCN(C2CCN(C(=O)Nc3cc(Oc4ccc(NC(=O)C5(C(=O)Nc6ccc(F)cc6)CC5)c(F)c4)ccn3)CC2)CC1` [Golvatinib (E7050)] gave a mitochondrial superoxide of 1.08 ± 0.075.

Consider `Cn1cc(-c2ccc3ncc(Cc4ccc5ncccc5c4)n3n2)cn1`, for which the mitochondrial superoxide was 1.34 ± 0.053.

As for `CNC(=O)c1cc(Oc2ccc(NC(=O)Nc3ccc(Cl)c(C(F)(F)F)c3)cc2)ccn1` [Sorafenib Tosylate], the mitochondrial superoxide is 1.68 ± 0.099.

The compound `NC(=O)Nc1cc(-c2cccc(F)c2)sc1C(=O)N[C@H]1CCCNC1` showed a mitochondrial superoxide of 1.11 ± 0.028.

As to `Cc1cc(Nc2ncnc3ccc(-c4ccc(CNCCS(C)(=O)=O)o4)cc23)ccc1Oc1ccn2ncnc2c1` [HER2-Inhibitor-1], the mitochondrial superoxide came out at 1.34 ± 0.074.

In turn, `O=S(=O)(NCCNCC=Cc1ccc(Br)cc1)c1cccc2cnccc12` yielded a mitochondrial superoxide of 1.15 ± 0.074.

`COc1ccc2c(c1)c(C1=C(c3c[nH]c4ccccc34)C(=O)NC1=O)cn2CCCN(C)C` showed a mitochondrial superoxide of 1.27 ± 0.043.

The compound `O=C1NC(=O)C(=Cc2ccc(-c3ccc(F)cc3)o2)S1` (stereo in doubt) came in with a mitochondrial superoxide of 1.55 ± 0.089.

Regarding `N#CC[C@H](C1CCCC1)n1cc(-c2ncnc3[nH]ccc23)cn1`, the mitochondrial superoxide was 1.29 and 1.15.

In turn, `Oc1cccc(-c2nc(N3CCOCC3)c3oc4ncccc4c3n2)c1` gave a mitochondrial superoxide of 1.62 ± 0.03.

(Values after the supplement of paper PMC7393113.)
